Assay results reported in PubChem BioAssay (EPA / NIEHS).
Inconclusive results are not listed. Activity calls are given as the source filed them. How the source made its calls: active means hit-call score of the fitted dose curve at least 0.9, where 1 is the maximum; inconclusive means response in the unintended direction; inactive means score below 0.9.

Read-out: alkyl and aryl transferase (GSTA2), GSTA2 (gene 2939)
Assay: CLD_GSTA2_6hr: CellzDirect (CLD) Gene Expression Assay for alkyl and aryl transferase (GSTA2) at 6 hours (AID 2283666)
Method: CLD_6hr is a cell-based, multiplexed-readout assay that uses hepatocyte, a human liver primary cell, with measurements taken at 6 hours after chemical dosing in a 96-well plate.CLD_GSTA2_6hr is one of 16 assay component(s) measured or calculated from the CLD_6hr assay. It is designed to make measurements of mRNA induction, a form of inducible reporter, as detected with chemiluminescence signals by Quantitative Nuclease Protection Assay (qNPA) technology.Data from the assay component CLD_GSTA2_6hr was analyzed at the endpoint, CLD_GSTA2_6hr, in the positive analysis fitting direction relative to DMSO as the negative control and baseline of activity. Using a type of inducible reporter, gain-of-signal activity can be used to understand changes in the reporter gene as they relate to the gene GSTA2. Furthermore, this assay endpoint can be referred to as a primary readout. To generalize the intended target to other relatable targets, this assay endpoint is annotated to the transferase intended target family, where subfamily is alkyl and aryl transferase.
Human hepatocyte cultures were treated daily for two consecutive days with fresh dosing solutions containing appropriate concentrations of the 320 ToxCast chemicals (chemical identities were blinded to CellzDirect and other ToxCast collaborators), vehicle control (0.2% DMSO), and positive control inducers as summarized in Table 1. Due to the large number of treatment groups and chemicals examined, the ToxCast chemicals were divided into two groups (spanning two independent cultures of hepatocytes from separate donor preparations (Hu778: ToxCast plates 1 and 2; Hu776: ToxCast plates 3 and 4). Each preparation of human hepatocyte cultures was treated with respective vehicle control, medium only control, set of six positive controls/reference chemicals for the five hepatic receptor pathways, and a subset of eight of the ToxCast chemicals (indoxacarb, pyrithiobac-sodium, norflurazon, cyhalofop-butyl, methomyl, thiram, acetochlor, and propiconazole). These replicate data, coupled with internal replicates designed within the blinded ToxCast chemical library, provided additional data to evaluate interindividual differences between hepatocyte preparations and their potential impact on chemical profiles.Cell morphology and integrity were evaluated using phase-contrast microscopy as an indicator of hepatocyte cell health (Tyson & Green, 1987). Cultures for each treatment group (i.e., media, vehicle [0.2% DMSO], positive control inducers [multiple concentrations], and the ToxCast chemicals [multiple concentrations]) were observed and cell morphology was assessed relative to vehicle control cultures at each harvest time point (0, 6, 24, or 48 h). […] Images were evaluated at the conclusion of the study to assess changes in cell integrity and account for the effects of chemical exposure on uncharacteristic changes in concentration-dependent gene expression profiles. The results from these determinations of apparent cytotoxicity were annotated (yes/no) alongside the corresponding qNPA data for reference.At the conclusion of each treatment period, hepatocyte cultures (96-well) were washed with 1 volume of HBSS, lysed by addition of 25 ul ArrayPlate lysis buffer (HTG, Tucson, AZ), and 70 ul/well of Denaturation Oil, denatured by incubation at 95C for 10 min, and frozen at approximately -70C until analysis by nuclease protection assay (qNPA) (Roberts et al., 2007). For qNPA analysis, cell lysates were thawed at 50C for approximately 30 min, qNPA probes were added, and samples were incubated at 95C for 10 min to begin the detection process by denaturing the target RNA, dissociating the duplexes and secondary structure hybridization. At the conclusion of the hybridization period, S1 nuclease reagent was added to each sample to digest all nonprotected nucleotides at 50C for 60-90 min. […]

Row | SMILES | outcome
1 | O=C(Nc1ccccc1)Nc1cnns1 | inactive
2 | CNC(=O)Oc1cccc(N=CN(C)C)c1 | inactive
3 | CC(C)(C)C(O)C(Oc1ccc(Cl)cc1)n1cncn1 (stereo not given) | inactive
4 | CCc1ccc(C(=O)NN(C(=O)c2cc(C)cc(C)c2)C(C)(C)C)cc1 | inactive
5 | Oc1cc(Cl)ccc1Oc1ccc(Cl)cc1Cl | inactive
6 | CCOc1nc(NC)nc(NC(=O)NS(=O)(=O)c2ccccc2C(=O)OC)n1 | inactive
7 | O=C(O)COc1ccc(Cl)cc1Cl | inactive
8 | CN1CSC(=S)N(C)C1 | inactive
9 | CC1(C)C(C=C(Cl)Cl)C1C(=O)OC(C#N)c1ccc(F)c(Oc2ccccc2)c1 (stereo not given) | inactive
10 | O=C(O)CCCOc1ccc(Cl)cc1Cl | inactive
11 | CC(C)(C)C(O)/C(=C\c1ccc(Cl)cc1Cl)n1cncn1 (stereo not given) | inactive
12 | N#CN | inactive
13 | CCN(CC)C(=O)SCc1ccc(Cl)cc1 | inactive
14 | CC(C)OC(=O)Nc1cccc(Cl)c1 | inactive
15 | C[C@H]1[C@H](c2ccc(Cl)cc2)SC(=O)N1C(=O)NC1CCCCC1 | inactive
16 | CCS(=O)(=O)c1cccnc1S(=O)(=O)NC(=O)Nc1nc(OC)cc(OC)n1 | inactive
17 | C#CCN1C(=O)COc2cc(F)c(N3C(=O)C4=C(CCCC4)C3=O)cc21 | inactive
18 | Clc1ccccc1-c1nnc(-c2ccccc2Cl)nn1 | inactive

Row | SMILES | outcome
19 | OCCOc1ccccc1 | inactive
20 | CC1(c2ccc(Oc3ccccc3)cc2)OC(=O)N(Nc2ccccc2)C1=O (stereo not given) | inactive
21 | O=[N+]([O-])c1c(Cl)c(Cl)c(Cl)c(Cl)c1Cl | inactive
22 | Oc1ccc(Cl)cc1Cc1ccccc1 | inactive
23 | O=[N+]([O-])/N=C1\NCCN1Cc1ccc(Cl)nc1 | inactive
24 | CCCN(CCC)c1c([N+](=O)[O-])cc(C(F)(F)F)cc1[N+](=O)[O-] | inactive
25 | CCOC1Oc2ccc(OS(C)(=O)=O)cc2C1(C)C (stereo not given) | inactive
26 | O=C(NC(=O)c1c(F)cccc1F)Nc1ccc(OC(F)(F)C(F)OC(F)(F)F)c(Cl)c1 (stereo not given) | inactive
27 | N#Cc1c(Cl)c(Cl)c(Cl)c(C#N)c1Cl | inactive
28 | COC(=O)c1ccccc1CS(=O)(=O)NC(=O)Nc1nc(OC)cc(OC)n1 | inactive
29 | [2H]C1([2H])[n+]2ccccc2-c2cccc[n+]2C1([2H])[2H] | inactive
30 | COC(=O)c1ccccc1S(=O)(=O)NC(=O)N(C)c1nc(C)nc(OC)n1 | inactive
31 | CCC(C)(C)C(=O)OC1=C(c2ccc(Cl)cc2Cl)C(=O)OC12CCCCC2 | inactive
32 | CCOCN(C(=O)CCl)c1c(C)cccc1CC | inactive
33 | CCC(C)(NC(=O)c1cc(Cl)c(C)c(Cl)c1)C(=O)CCl (stereo not given) | inactive
34 | ClC1C(Cl)C(Cl)C(Cl)C(Cl)C1Cl (stereo not given) | inactive
35 | CNC(=O)CSP(=S)(OC)OC | inactive
